APOBEC3A inh – APOBEC3A ssDNA deaminase inhibitors, primary screen, selectivity assay for APOBEC3G inhibitor project, biochemical, FAM/TAMRA oligo cleavage fluorescence; DNA dC->dU-editing enzyme APOBEC-3A (Homo sapiens), P31941; recombinant A3A, FAM/TAMRA ssDNA deamination fluorescence; inhibition, % at 20 µM; 330,000 tested, 0.41% active; AID 493011, 2011;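 active means at least 40% inhibition at 20 µM here, with at most 30% in a related deaminase screen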;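 further: plate controls were A3A with DMSO for no effect and wells lacking A3A enzyme for full effect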
Target sequence (P31941 whole entry, looked up): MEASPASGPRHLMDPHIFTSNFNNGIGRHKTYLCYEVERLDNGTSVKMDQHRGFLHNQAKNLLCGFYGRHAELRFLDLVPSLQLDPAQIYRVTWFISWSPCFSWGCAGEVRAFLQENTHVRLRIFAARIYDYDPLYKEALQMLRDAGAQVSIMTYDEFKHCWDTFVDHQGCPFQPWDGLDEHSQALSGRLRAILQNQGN
VLA-4 inh – inhibition in human VLA-4 binding assay, primary screen, VLA-4 allosteric modulator project, MLPCN library, flow cytometry, VLA-4 expressing cells; Integrin alpha-4 (Homo sapiens), P13612; ligand binding flow cytometry; inhibition, % (about 7 µM as worked out from the volumes in the protocol); 330,000 tested, 0.2% active; in the data active means inhibition above about 50%
A3G deaminase – APOBEC3G DNA deaminase inhibitors, primary screen, biochemical, fluorescence, single-stranded DNA substrate, uHTS; DNA dC->dU-editing enzyme APOBEC-3G (Homo sapiens), Q9HC16; recombinant A3G, ssDNA deamination FAM/TAMRA fluorescence; inhibition, % at 20 µM; 330,000 tested, 0.28% active; AID 493012, 2011;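 active means inhibition of at least 40% at 20 µM, with no more than 30% in the related APOBEC3A deaminase screen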;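 further: plate controls were DMSO wells with A3G for no effect and wells lacking A3G enzyme for full effect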
Target sequence (Q9HC16 whole entry, looked up): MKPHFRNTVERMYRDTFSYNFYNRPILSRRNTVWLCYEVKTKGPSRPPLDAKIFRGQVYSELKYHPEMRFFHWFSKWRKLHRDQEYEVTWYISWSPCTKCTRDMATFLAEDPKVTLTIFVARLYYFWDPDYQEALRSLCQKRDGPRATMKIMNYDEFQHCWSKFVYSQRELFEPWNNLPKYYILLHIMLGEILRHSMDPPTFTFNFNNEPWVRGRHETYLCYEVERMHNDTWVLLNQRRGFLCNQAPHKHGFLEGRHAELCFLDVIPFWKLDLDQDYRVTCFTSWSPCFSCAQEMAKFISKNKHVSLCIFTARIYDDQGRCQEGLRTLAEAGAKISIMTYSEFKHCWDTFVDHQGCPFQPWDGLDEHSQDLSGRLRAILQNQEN
GRK2 aptamer HTS – compounds blocking aptamer binding on GRK2 – biochemical, human GRK2, bead flow cytometry, HTS, primary screen | 330,000 tested, 0.59% active | FAM-aptamer displacement from GRK2 | AID 488847, 2010 | inhibition of aptamer binding, % at 10 µM | Beta-adrenergic receptor kinase 1 (Homo sapiens), P25098;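 active means inhibition of aptamer binding above 40%, roughly 3 SD of noise, on plates passing a quality check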;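 further: median bead fluorescence of bound FAM aptamer so fluorescent compounds give negative values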
GRK2 inh confirm – GRK2 aptamer-displacing inhibitors, retest, confirmation, biochemical, cherry pick 1, bead flow cytometry | shares compounds with GRK2 aptamer HTS | bead-bound GRK2, FAM-aptamer displacement | aptamer displacement, % at 10 µM | 2,000 tested, 4% active | AID 504451, 2011;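 active means aptamer displacement above 40%, near three times the noise of non-fluorescent compounds, on plates passing quality checks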;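 further: negative values mostly reflect intrinsic compound fluorescence rather than true enhancement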
Aptamer quench – quenches fluorescent RNA aptamer, GRK2 hit artifact; shares compounds with GRK2 aptamer HTS; Fluorescent RNA aptamer beads, quenching, flow cytometry; stronger effect = higher value; fluorescence change (kMESF span), kMESF (test concentration not listed); 110 tested, under 10 active; AID 504521;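 active means compounds whose bead fluorescence drops by more than 37 kMESF across the dose range, marking them as dye quenchers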
Aptamer quench SP – quenches fluorescent RNA aptamer, GRK2 hit artifact. shares compounds with GRK2 aptamer HTS. Carboxyfluorescein RNA aptamer on beads, flow cytometry quenching; stronger effect = lower value. fluorescence response (% of DMSO), % at 10 µM. 2,000 tested, under 10 active. AID 504580;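 active means compounds that quench the bead-bound fluorescent RNA probe, cutting fluorescence to under half of the solvent control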;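 further: counterscreen run without GRK2 so only probe quenching by compound is measured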
GRK2 confirm 2 – GRK2 aptamer-displacing inhibitors, hit retest, confirmation, biochemical, cherry pick 2, bead flow cytometry; shares compounds with GRK2 aptamer HTS; bead-bound GRK2, FAM-aptamer displacement; inhibition of aptamer binding, % at 10 µM; 360 tested, under 10 active;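 active means inhibition of aptamer binding above 40%, about triple the noise seen with nonglowing compounds, on plates passing quality control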;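 further: negative values mostly come from compounds that fluoresce themselves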
FAM quench SP – quenches fluorescent RNA aptamer, GRK2 hit artifact | fluorescence response vs DMSO, % at 10 µM | 360 tested, under 10 active | shares compounds with GRK2 aptamer HTS | carboxyfluorescein RNA aptamer beads, flow cytometry quenching; stronger effect = lower value;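 active means response vs DMSO under 50%, meaning signal dropped by over half, treated as fluorescence quencher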;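 further: labelled aptamer on streptavidin beads without GRK2 as a quench counter-screen; 100% = bead fluorescence of DMSO wells and lower means quenching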
* hit, by the source's call; i = inactive; . = no result shown. Hits are enriched below; roughly 1.4% of the tested compounds scored in any of these assays.

SMILES	APOBEC3A inh	VLA-4 inh	A3G deaminase	GRK2 aptamer HTS	GRK2 inh confirm	Aptamer quench SP	others
CN1CCCN(S(=O)(=O)c2cccc(Cl)c2Cl)CC1	1	23	-6	0	.	.
O=C1CC(c2ccco2)CC(O)=C1C=NCCN1CCNCC1 (stereo not drawn)	-1	11	-4	0	.	.
Cc1ccc(C(C)NC(=O)c2ccc3c(c2)OCCO3)cc1C (stereo not drawn)	-1	-2	-8	1	.	.
COc1ccc(OC)c(CNC(=O)c2ccc(C)c(NC(=O)C3=C(C)OCCS3)c2)c1	-7	6	-6	0	0	101
COCC(=O)NCc1ccc2c(c1)cc(C)n2C	-1	3	-4	20	.	.
CCOC(=O)NNC(=O)c1[nH]c2ccc(Br)cc2c1-c1ccccc1	0	8	-5	0	.	.
COc1ccc(C(=O)NCc2nnc(SCC(=O)Nc3cc(C)on3)o2)cc1OC	5	0	0	0	.	.
CCCCc1ccc(S(=O)(=O)Nc2ccc(C)c(NS(C)(=O)=O)c2)cc1	-3	1	-4	1	.	.
CS(=O)(=O)N(CC(=O)Nc1ccc2c(c1)OCO2)c1ccccc1	4	11	3	2	.	.
CCn1nc(C)c(CNC(=O)c2cc(COc3cncc(Cl)c3)on2)c1C	-3	22	-8	6	.	.
Cc1cccnc1NC(=O)CNC(=O)C1CCCCC1	-3	41	-5	0	.	.
COc1ccc(CC(=O)NCCN2CCOCC2)cc1	-1	6	0	32	3	101
COc1ccc(S(=O)(=O)CCC(=O)NCc2ccc(C)o2)cc1	-2	-16	-6	6	.	.
O=C(Cn1c(NCCO)nc2ccccc21)NCC1CCCO1 (stereo not drawn)	3	6	-3	100*	-2	95
O=C(COC(=O)c1ccccc1O)NNC(=O)c1ccc(Br)cc1	-3	.	-10	.	.	.
CC1(C)CC(C(=O)NCCC(c2ccccc2)c2ccco2)CCO1 (stereo not drawn)	3	3	0	0	.	.
O=C(Nc1cc2c3c(c1)CC(=O)N3CCC2)c1ccccc1C(F)(F)F	2	16	-4	0	.	.
Cc1ccc2nc(N3CCN(c4ccccc4F)CC3)c(C=O)c(=O)n2c1	1	1	-4	64*	0	100
CN(C)c1ccc(C(=O)OCC(=O)NC2CCCCCC2)cc1	-8	6	-15	5	.	.
COc1ccccc1N/C(=N/S(=O)(=O)c1ccc(Cl)cc1)c1ccccc1	4	7	-3	2	.	.
CN(CCO)C(=O)c1c(NC(=O)c2ccccc2)sc2c1CCCC2	-6	-40	-3	42*	1	95
CCOc1ccc(OCCOCCN2CCOCC2)cc1	-1	-2	0	3	.	.
COC(=O)c1sc(NC(=O)COc2cccc(C)c2)nc1C	-1	14	-6	72*	.	.	GRK2 confirm 2=-12;FAM quench SP=105
O=C(CS(=O)(=O)c1ccccc1)Nc1ccc(Cl)cn1	3	-4	1	0	.	.
CC(=O)C1=C(C)N(Cc2ccccc2)C(=O)N[C@H]1CCc1ccccc1	2	12	12	0	.	.
SMILES	APOBEC3A inh	VLA-4 inh	A3G deaminase	GRK2 aptamer HTS	GRK2 inh confirm	Aptamer quench SP	others
COc1ccc(CNC(=O)CN2C(=O)NC(C)(c3ccc(Cl)cc3)C2=O)cc1 (stereo not drawn)	-1	4	-6	54*	-1	102
Cc1cc(=O)c2ccccc2[nH]1	3	4	2	37	1	98
O=C1Nc2cc(C(F)(F)F)ccc2N2CCCCC12 (stereo not drawn)	1	2	7	52*	.	.	GRK2 confirm 2=27;FAM quench SP=94
CCOc1cccc(C(=O)N(Cc2ccco2)C2CCS(=O)(=O)C2)c1 (stereo not drawn)	-3	-5	-3	0	.	.
Cc1c(NS(=O)(=O)c2cccc(C(=O)NCc3ccccc3Cl)c2)c(=O)n(-c2ccccc2)n1C	-1	.	-4	.	1	100
CNC(=S)Nc1cc(OC)c(NC(=O)c2ccco2)cc1OC	-2	23	7	0	.	.
Cc1cc(C)cc(NC(=O)c2cccc(NC(=O)c3ccco3)c2)c1	-4	-7	-6	0	-1	90
COc1ccc(C2C(C(C)=O)=C(C)N=c3s/c(=C\c4ccco4)c(=O)n32)c(OC)c1 (stereo not drawn)	8	13	-4	8	.	.
CC(C)N1C(=O)c2ccccc2C1C(=O)NCCc1ccccc1 (stereo not drawn)	-3	3	-5	11	1	95
CCn1c(SCC(=O)NC(C)(C)C)nc(O)cc1=O	-5	7	-4	12	.	.
CC(C)OC(=O)c1ccc(NC(=O)C2C3CC4OC(=O)C2C4C3)cc1 (stereo not drawn)	1	5	-4	0	.	.
O=C(NCN1CCN(c2ccccc2)CC1)c1cnccn1	-1	10	-5	0	.	.
CSCC[C@H](NC(=O)Cc1c(C)c2c(cc(C)c3c(C)coc32)oc1=O)C(=O)O	-2	5	-4	97*	-5	95
COc1ccc(C(CNS(=O)(=O)c2ccc(C)cc2)N2CCN(C)CC2)cc1 (stereo not drawn)	0	-7	5	0	.	.
O=C(C1CCN(c2ccc(N3CCOCC3)nn2)CC1)N1CCc2ccccc2C1	5	-1	-1	0	3	97
CC(NCc1ccc2c(c1)OCO2)C(=O)NC1CCCCC1 (stereo not drawn)	-1	-8	0	4	.	.
CN(C)C(=S)NC(=O)c1cccc(Cl)c1	-10	35	-3	0	.	.
